Records with an inconclusive call do not appear. The source made the active and inactive calls. Unless noted, the call rests on the fitted dose curve; in most records, active means well fitted curve in the direction sought with a large enough effect; inconclusive means small, poorly fitted or top-dose-only effect, or another doubt; inactive means no such curve, though single readings can be large; an effect the other way counts as inactive or inconclusive.
Experiments:
[1] = AP1 Signaling Pathway (AID 357; active means well fitted curve in either direction with a large enough effect, not every such curve was filed as active;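 further: ME-180 reporter cells stimulated with EGF at its EC50 level; on the % scale 0 is the no-effect control and ±100 the full control effect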); details: ME-180 AP-1-bla reporter, EGF-induced, beta-lactamase ratio, 5 h; at 7.69 µM (top of the series) unless noted
Outline: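 In this screen, ME-180 cells in Opti-MEM with 0.5% dialyzed FBS received EC50 EGF and compound titrations for 5 h. AP-1 reporter beta-lactamase was detected via CCF4 ratio, giving AC50 for positive and negative modulators.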

[2] = biological target: Cytochrome P450 1A2 (Homo sapiens) (UniProt P05177); assay: p450-cyp1a2 (AID 410; calls by dose curve; further: potency means the concentration at half of the fitted maximal effect)
Outline: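 20nM CYP1A2, 100uM Luciferin-ME (=Km), 100mM KPO4; cpd 10 min RT; +NADPH regen, 60 min RT; stop/detect 20 min; luminescence. Normalized to furafylline 57 uM = full inhibition.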

[3] = NFAT Signaling Pathway (AID 444; active means well fitted curve in either direction with a large enough effect, not every such curve was filed as active;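 further: carbachol stimulus at about its EC50 of 1 µM final; on the % scale 0 is the no-effect control and ±100 the full control effect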); details: Jurkat NFAT-bla M1, carbachol, beta-lactamase ratio, 5 h; at 7.69 µM (top of the series) unless noted
Outline: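 Jurkat cells carrying an NFAT-driven β-lactamase reporter and co-transfected muscarinic M1 receptor were treated with compound plus carbachol (1 uM final, an EC50 level) for 5 h at 37 °C. CCF4 loading followed for 1 h at RT; 460/530 nm ratio gave %activity.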

[4] = Stat Signaling Pathway (AID 446; active means well fitted curve in either direction with a large enough effect, not every such curve was filed as active;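 further: ME-180 cervical cancer cells given 40 pM IL-6 alongside compound; SIE-controlled beta-lactamase reporter measured as 460/530 nm FRET emission ratio; on the % scale 0 is the no-effect control and ±100 the full control effect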); details: ME-180 SIE beta-lactamase reporter, IL-6 stimulated, 5 h; at 7.69 µM (top of the series) unless noted
Outline: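 Overnight-plated ME-180 cells bearing a STAT Inducible Element beta-lactamase reporter; 5 h co-exposure to compound and 40 pM IL-6; values normalized to 300 pM IL-6 and 125 nM JAK inhibitor controls.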

[5] = biological target: Glucocorticoid receptor (Homo sapiens) (UniProt P04150); assay: GR-GFP Redistribution (AID 450;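 active means compounds whose dose series gives a full or clear partial fitted curve of increased nuclear translocation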; further: potency means the concentration at half of the fitted maximal effect); details: U2OS GR-GFP nuclear translocation, laser cytometry, 2 h
[6] = biological target: Glucocorticoid receptor (Homo sapiens) (UniProt P04150); assay: GR-EFC Redistribution (AID 451; calls by dose curve; further: potency means the concentration at half of the fitted maximal effect); details: CHO-K1 GR-EFC translocation, beta-gal luminescence, 2 h
Outline: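 CHO-K1 cells stably expressing nuclear-localized β-gal enzyme acceptor and GR fused C-terminally to the enzyme donor fragment; ligand-driven nuclear translocation restores β-gal by complementation. Compounds titrated up to 46 uM final, 2 h at 37 °C; luminescence read.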

[7] = biological target: Mitogen-activated protein kinase 10 (Mus musculus) (UniProt Q61831); assay: JNK3 AlphaScreen Assay (AID 530; active means well fitted curve in either direction with a large enough effect, not every such curve was filed as active;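 further: kinase came from lysate of stimulated human HepG2 cells; signal reports phosphorylation of biotinylated GST-cJun 1-79 at Ser73 with 10 µM ATP; on the % scale 0 is the no-effect control and ±100 the full control effect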)
Outline: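 Biotinylated GST-cJun(1-79) served as substrate for JNK3 in HepG2 lysates stimulated with IL-1beta and TNF-alpha. ATP was 10 uM final, pH 7.6. Ser73 phosphorylation was quantified by AlphaScreen (680 nm excitation).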

[8] = biological target: Cytochrome P450 3A4 (Homo sapiens) (UniProt P08684); assay: qHTS Assay for Inhibitors and Substrates of Cytochrome P450 3A4 (AID 884); further: potency means the concentration at half of the fitted maximal effect; nearly all actives have a fitted effect of over 50% in size
Outline: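 Luminescent readout of luciferin produced by CYP3A4 (20 nM) dealkylation of Luciferin-PPXE, 25 uM (its KM). NADPH-driven reaction ran 60 min at RT after 10 min compound preincubation; data scaled to 57 uM ketoconazole as 100% inhibition.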

[9] = biological target: Cytochrome P450 3A4 (Homo sapiens) (UniProt P08684); assay: qHTS Assay for Activators of Cytochrome P450 3A4 (AID 885); further: nearly all actives have a fitted effect of over 65% in size
Outline: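 Using 20nM recombinant human CYP3A4 in potassium phosphate (200mM), substrate Luciferin-PPXE at 25uM, luminescent luciferin detection followed a 60-min RT NADPH reaction; data scaled to 57 uM ketoconazole.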

[10] = biological target: Cytochrome P450 2C19 (Homo sapiens) (UniProt P33261); assay: qHTS Assay for Inhibitors and Substrates of Cytochrome P450 2C19 (AID 899); further: potency means the concentration at half of the fitted maximal effect; nearly all actives have a fitted effect of over 60% in size
Outline: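 NADPH-dependent conversion of Luciferin-H EGE (10uM, at KM) by 5nM enzyme in 50mM KPO4, 60 min at 37C following 10 min compound preincubation. Stopped with luciferin detection buffer; luminescence read after 20 min.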

[11] = biological target: Dual specificity protein kinase CLK4 (Homo sapiens) (UniProt Q9HAZ1); assay: qHTS Assay for Inhibitors of CDC-like Kinase 4 (ADP-FP Assay) (AID 1795); further: on the % scale 0 is the no-effect control and ±100 the full control effect; nearly all actives have a fitted effect of over 60% in size
Outline: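 Recombinant human Clk4 (6.25 nM) phosphorylated RS repeat peptide (100 uM) with 1 uM ATP in Tris pH 7.5/MgCl2/EGTA/DTT/Triton buffer for one hour. ADP was quantified by Transcreener competitive fluorescence polarization against an ADP calibration curve.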

[12] = biological target: Ubiquitin carboxyl-terminal hydrolase 1 (Homo sapiens) (UniProt O94782); assay: Inhibitors of USP1/UAF1: Pilot qHTS (AID 504865);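 further: rhodamine fluorescence freed from ubiquitin-rhodamine substrate followed over time; top concentration of the series differs between compounds; on the % scale 0 is the no-effect control and ±100 the full control effect; nearly all actives have a fitted effect of over 35% in size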
Outline: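 USP1/UAF1 complex (1nM) preincubated with compound 15 min at room temperature, then Ub-Rho substrate (150nM final) added. Fluorescence read kinetically at 480/540 nm, 6 reads every 60 seconds. Buffer: 50mM HEPES pH 7.8, 0.5mM EDTA, 0.1 mg/ml BSA, 1mM TCEP, 0.01% Tween-20.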

[13] = Primary qHTS for small molecule stabilizers of the endoplasmic reticulum resident proteome: Secreted ER Calcium Modulated Protein (SERCaMP) assay (AID 1508630); further: on the % scale 0 is the no-effect control and ±100 the full control effect
Outline: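 The SH-SY5Y reporter protocol was run at 3 concentrations up to 38.3 uM (primary) or 11 concentrations (follow-up): 16 h compound, 100 nM thapsigargin for 4 h, then extracellular luciferase luminescence.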

[14] = biological target: Lysosomal acid glucosylceramidase (Homo sapiens) (UniProt P04062); assay: Glucocerebrosidase-p2 (AID 348; in the data active means potency below about 10 µM; further: potency means the concentration at half of the fitted maximal effect); details: purified GBA, blue fluorogenic substrate, 40 min
Outline: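 Normal human glucocerebrosidase (0.2 nM) with blue fluorogenic substrate (80 uM final) in citrate/phosphate pH 5.9 with 10mM sodium taurocholate, 0.01% tween-20; 40 min RT, NaOH/glycine stop; fluorescence Ex 365/Em 440; AC50 from a titration from 0.6 nM upwards.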

[15] = biological target: Cytochrome P450 2C9 (Homo sapiens) (UniProt P11712); assay: qHTS Assay for Inhibitors and Substrates of Cytochrome P450 2C9 (AID 883); further: potency means the concentration at half of the fitted maximal effect; nearly all actives have a fitted effect of over 60% in size
Outline: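 A luminogenic readout tracked human CYP2C9 (10nM) converting deoxyluciferin (100uM, at KM) in 25mM KPO4 during 60 min at 37C with regenerated NADPH. Values normalized to 57uM sulphaphenazole as complete inhibition.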

[16] = biological target: Cytochrome P450 2D6 (Homo sapiens) (UniProt P10635); assay: qHTS Assay for Inhibitors and Substrates of Cytochrome P450 2D6 (AID 891); further: potency means the concentration at half of the fitted maximal effect; nearly all actives have a fitted effect of over 60% in size
Outline: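 Luminescent read-out of luciferin formed by 5 nM human CYP2D6 demethylating 30 uM Luciferin-ME EGE (Km level) over 60 min at room temperature after NADPH regeneration addition. Data normalized to full inhibition by 1.43 uM quinidine.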

[17] = Confirmation and Secondary Assay for Modulators of Hemoglobin Beta Chain Splicing at IVS2 654 locus (AID 910);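 further: per-well total GFP intensity by laser scanning cytometry after 2-day treatment; % of control where 0% means no effect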
Outline: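 HeLa cells stably carrying EGFP interrupted by mutant beta-globin IVS2-654 intron (CMV-driven) were treated with compound for 2 days at 37C; corrected splicing was scored as total peak GFP intensity per well (488 nm excitation, 500-520 nm emission).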

[18] = Confirmation and Secondary Assay for Modulators of Hemoglobin Beta Chain Splicing at IVS2 705 locus (AID 930);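 further: HeLa cells stably expressing the EGFP-705 splicing reporter; GFP fluorescence per well restored by corrected splicing of the IVS2-705 intron in EGFP; % of control where 0% means no effect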
Outline: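 Per-well GFP, captured at 1 x 8 µm resolution with 488 nm excitation, served as the read-out for HeLa EGFP-705 cells incubated 2 days with test compound versus DMSO.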

[19] = biological target: 3',5'-cyclic-AMP phosphodiesterase 4B (Homo sapiens) (UniProt Q07343); assay: qHTS Assay for Inhibitors of PDE-IV (AID 607; active means well fitted activation curve with a large enough effect in the main read-out, with a control signal flat, not every such curve was filed as active; further: % of control where 0% means no effect)
Outline: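 Live HEK293 cells with a modified cyclic nucleotide-gated (CNG) channel report intracellular cAMP via membrane-potential dye fluorescence (ex 535/em 590 nm). Endogenous PDE-IV was targeted. Compounds were tested at up to 22.9 uM final; RO 20-1724 100 uM served as control.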

[20] = qHTS Assay for Identification of Small Molecule Agonists for Hypoxia Response Element Signaling Pathway (AID 914; active means well fitted activation curve with a large enough effect in the signal ratio, with a control signal flat, not every such curve was filed as active; the % refers to the signal ratio; further: potency means the concentration at half of the fitted maximal effect; on activation: % of control where 0% means no effect); details: ME-180 (cervical carcinoma) HRE-bla reporter, beta-lactamase ratio, CoCl2, 17 h; activation: active compounds read high
Outline: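 In Opti-MEM containing 0.5% dialyzed FBS and 10 mM HEPES, ME-180 HRE-bla cells received a compound titration and EC50 CoCl2. They were incubated 17 hours, then CCF4-loaded 2.5 hours at room temperature before ratio reading.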

Sequence of Dual specificity protein kinase CLK4 (Homo sapiens) (Q9HAZ1 whole entry, looked up): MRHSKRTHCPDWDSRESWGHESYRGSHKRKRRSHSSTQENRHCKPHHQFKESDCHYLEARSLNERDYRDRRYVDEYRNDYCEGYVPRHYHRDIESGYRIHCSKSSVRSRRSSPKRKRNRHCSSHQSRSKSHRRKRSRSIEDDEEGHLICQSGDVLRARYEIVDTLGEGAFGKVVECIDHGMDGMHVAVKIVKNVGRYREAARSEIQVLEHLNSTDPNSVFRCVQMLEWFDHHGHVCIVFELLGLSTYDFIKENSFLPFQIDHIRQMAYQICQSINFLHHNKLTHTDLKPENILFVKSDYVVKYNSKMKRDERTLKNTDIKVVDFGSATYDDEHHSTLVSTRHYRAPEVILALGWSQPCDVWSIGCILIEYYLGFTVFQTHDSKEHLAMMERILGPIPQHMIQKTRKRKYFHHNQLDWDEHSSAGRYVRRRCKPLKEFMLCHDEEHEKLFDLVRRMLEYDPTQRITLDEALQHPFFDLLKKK
Sequence of Ubiquitin carboxyl-terminal hydrolase 1 (Homo sapiens) (O94782 whole entry, looked up): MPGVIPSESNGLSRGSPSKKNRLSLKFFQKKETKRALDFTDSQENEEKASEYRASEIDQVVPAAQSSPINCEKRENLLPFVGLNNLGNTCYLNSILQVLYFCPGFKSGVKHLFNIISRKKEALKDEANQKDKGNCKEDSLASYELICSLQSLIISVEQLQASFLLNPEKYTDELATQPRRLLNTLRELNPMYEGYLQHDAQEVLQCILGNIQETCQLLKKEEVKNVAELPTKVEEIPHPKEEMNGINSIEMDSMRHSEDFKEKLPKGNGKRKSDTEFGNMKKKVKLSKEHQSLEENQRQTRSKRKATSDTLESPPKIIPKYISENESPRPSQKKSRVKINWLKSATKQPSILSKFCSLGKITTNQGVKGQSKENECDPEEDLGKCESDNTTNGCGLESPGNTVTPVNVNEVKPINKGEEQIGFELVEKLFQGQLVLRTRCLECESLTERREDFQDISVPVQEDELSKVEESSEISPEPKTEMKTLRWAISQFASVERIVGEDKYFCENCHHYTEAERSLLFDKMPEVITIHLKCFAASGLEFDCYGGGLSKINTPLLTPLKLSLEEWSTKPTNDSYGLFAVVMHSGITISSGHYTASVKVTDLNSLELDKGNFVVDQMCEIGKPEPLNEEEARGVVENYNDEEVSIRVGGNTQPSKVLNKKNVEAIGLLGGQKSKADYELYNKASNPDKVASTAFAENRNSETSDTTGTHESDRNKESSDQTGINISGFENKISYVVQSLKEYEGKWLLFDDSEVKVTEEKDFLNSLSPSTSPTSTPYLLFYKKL
Sequence of Cytochrome P450 3A4 (Homo sapiens) (P08684 whole entry, looked up): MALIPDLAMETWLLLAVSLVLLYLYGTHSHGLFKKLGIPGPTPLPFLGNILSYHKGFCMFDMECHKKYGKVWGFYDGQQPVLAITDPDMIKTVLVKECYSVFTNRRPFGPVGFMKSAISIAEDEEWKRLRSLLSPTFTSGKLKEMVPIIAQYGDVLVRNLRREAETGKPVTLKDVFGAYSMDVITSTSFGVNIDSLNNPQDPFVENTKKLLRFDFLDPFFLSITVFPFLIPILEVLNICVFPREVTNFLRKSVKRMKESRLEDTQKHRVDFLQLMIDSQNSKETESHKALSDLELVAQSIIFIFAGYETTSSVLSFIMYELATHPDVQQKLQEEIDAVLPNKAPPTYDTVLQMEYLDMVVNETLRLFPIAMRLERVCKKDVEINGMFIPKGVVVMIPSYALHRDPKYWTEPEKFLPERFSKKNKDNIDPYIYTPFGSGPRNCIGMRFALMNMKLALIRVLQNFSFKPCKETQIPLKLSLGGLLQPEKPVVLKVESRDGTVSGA
Sequence of Lysosomal acid glucosylceramidase (Homo sapiens) (P04062 whole entry, looked up): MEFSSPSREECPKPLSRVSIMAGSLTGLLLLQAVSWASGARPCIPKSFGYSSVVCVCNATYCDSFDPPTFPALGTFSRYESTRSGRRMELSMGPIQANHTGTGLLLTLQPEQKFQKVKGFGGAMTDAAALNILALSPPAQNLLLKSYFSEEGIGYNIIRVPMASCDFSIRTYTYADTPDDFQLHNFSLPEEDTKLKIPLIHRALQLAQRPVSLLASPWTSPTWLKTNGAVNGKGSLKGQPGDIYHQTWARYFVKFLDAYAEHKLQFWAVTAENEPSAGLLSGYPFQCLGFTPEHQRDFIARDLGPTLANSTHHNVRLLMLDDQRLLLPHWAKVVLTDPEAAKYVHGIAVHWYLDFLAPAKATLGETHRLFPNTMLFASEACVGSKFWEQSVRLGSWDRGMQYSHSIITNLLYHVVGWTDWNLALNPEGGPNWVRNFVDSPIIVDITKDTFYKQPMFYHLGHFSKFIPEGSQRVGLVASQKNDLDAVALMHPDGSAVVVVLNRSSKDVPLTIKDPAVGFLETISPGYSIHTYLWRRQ
Sequence of Cytochrome P450 1A2 (Homo sapiens) (P05177 whole entry, looked up): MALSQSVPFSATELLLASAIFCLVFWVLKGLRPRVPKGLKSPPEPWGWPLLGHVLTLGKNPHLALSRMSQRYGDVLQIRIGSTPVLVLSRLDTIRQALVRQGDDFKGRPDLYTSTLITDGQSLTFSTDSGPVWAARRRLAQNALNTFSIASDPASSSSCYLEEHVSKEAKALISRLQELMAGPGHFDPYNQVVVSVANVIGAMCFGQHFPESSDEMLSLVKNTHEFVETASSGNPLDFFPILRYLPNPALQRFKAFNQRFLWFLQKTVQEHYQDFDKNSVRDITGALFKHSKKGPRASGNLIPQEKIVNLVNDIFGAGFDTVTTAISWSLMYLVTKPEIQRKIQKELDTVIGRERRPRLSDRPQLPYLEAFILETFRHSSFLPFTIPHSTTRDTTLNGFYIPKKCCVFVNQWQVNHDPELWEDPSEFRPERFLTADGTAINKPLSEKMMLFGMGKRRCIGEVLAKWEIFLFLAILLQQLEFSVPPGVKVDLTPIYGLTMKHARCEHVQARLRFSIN
Sequence of 3',5'-cyclic-AMP phosphodiesterase 4B (Homo sapiens) (Q07343 whole entry, looked up): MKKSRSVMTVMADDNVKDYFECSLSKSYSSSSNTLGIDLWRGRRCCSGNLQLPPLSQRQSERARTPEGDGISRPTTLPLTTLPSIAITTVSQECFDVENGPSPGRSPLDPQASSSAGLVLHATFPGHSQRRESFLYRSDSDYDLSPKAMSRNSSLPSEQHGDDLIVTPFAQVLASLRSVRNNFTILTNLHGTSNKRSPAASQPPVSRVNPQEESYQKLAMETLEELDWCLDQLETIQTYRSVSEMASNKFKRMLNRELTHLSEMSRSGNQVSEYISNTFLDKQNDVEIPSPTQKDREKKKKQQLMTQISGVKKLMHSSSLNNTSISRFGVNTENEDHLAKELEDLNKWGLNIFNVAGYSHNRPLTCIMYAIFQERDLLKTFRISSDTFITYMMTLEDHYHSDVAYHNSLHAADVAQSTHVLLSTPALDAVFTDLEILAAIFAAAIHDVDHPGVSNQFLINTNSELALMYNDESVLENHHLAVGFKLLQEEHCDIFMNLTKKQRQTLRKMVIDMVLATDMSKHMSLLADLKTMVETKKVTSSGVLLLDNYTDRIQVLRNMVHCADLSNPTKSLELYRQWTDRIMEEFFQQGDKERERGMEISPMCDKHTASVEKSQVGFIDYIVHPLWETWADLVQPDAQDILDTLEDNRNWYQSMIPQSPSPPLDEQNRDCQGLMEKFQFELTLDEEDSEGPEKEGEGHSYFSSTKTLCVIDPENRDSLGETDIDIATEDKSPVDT
Sequence of Glucocorticoid receptor (Homo sapiens) (P04150 whole entry, looked up, the tested form may be a part): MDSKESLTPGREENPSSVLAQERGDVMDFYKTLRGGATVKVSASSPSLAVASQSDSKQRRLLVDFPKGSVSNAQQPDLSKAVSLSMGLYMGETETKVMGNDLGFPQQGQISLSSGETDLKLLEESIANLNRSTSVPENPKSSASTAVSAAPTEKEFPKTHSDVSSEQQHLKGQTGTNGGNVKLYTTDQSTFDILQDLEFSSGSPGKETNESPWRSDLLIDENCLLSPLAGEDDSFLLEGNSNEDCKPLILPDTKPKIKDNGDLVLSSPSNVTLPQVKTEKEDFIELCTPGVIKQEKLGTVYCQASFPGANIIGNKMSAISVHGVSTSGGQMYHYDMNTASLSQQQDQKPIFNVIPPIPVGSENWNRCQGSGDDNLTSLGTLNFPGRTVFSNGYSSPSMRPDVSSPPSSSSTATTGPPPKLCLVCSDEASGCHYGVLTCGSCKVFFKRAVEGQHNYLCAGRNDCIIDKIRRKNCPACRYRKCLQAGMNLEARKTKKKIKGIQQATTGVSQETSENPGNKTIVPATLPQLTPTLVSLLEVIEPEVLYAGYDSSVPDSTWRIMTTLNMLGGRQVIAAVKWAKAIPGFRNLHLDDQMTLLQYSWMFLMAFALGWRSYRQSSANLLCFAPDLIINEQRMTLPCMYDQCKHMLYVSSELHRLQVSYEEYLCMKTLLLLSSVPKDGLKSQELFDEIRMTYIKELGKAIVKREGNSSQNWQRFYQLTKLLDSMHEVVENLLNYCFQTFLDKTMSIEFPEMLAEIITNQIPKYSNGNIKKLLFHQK
Sequence of Cytochrome P450 2C19 (Homo sapiens) (P33261 whole entry, looked up): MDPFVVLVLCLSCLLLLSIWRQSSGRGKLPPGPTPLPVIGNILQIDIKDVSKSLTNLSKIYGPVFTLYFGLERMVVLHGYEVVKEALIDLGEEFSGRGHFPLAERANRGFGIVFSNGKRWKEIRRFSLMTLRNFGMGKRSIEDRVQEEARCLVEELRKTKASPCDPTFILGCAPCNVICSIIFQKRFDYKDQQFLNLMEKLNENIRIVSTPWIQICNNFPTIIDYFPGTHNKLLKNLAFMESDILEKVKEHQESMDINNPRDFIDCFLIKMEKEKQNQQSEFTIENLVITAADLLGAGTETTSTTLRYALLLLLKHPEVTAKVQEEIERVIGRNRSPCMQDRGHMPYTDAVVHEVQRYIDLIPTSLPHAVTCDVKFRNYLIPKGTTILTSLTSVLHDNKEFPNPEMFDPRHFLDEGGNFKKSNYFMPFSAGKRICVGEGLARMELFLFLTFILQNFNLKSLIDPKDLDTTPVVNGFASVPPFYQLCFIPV

COc1cccc(-c2nccc(NCc3ccc(OC)cc3OC)n2)c1
active: Potency [2] 1 µM | Potency [8] 3.16 µM | Potency [10] 2.51 µM
inactive: activity change, negative = inhibition [1] -28.1% | activity change, negative = inhibition [3] -2.27% | activity, negative = inhibition [4] -11.4% | Potency [5] > 46 µM | Potency [6] > 46 µM | Potency [7] | Potency [9] | Potency [11] | Potency [12] | outcome [13]

COc1cccc(-c2cncnc2NCCc2cnc[nH]2)c1
active: Potency [2] 0.398 µM | Potency [15] 0.251 µM | Potency [8] 0.631 µM | Potency [16] 7.94 µM
inactive: Potency [14] > 11.4 µM | activity change, negative = inhibition [1] -20.9% | activity change, negative = inhibition [3] -4.17% | activity, negative = inhibition [4] -17% | Potency [5] > 46 µM | Potency [6] > 46 µM | Potency [7] | Potency [9] | Potency [17] | outcome [18] | Potency [12] | outcome [13]

CC(=O)NCCNc1nc(-c2ccc3c(c2)OCO3)nc2ccccc12
inactive: Potency [14] > 11.4 µM | activity change, negative = inhibition [1] -7.08% | activity change, negative = inhibition [3] 5.61% | activity, negative = inhibition [4] 4.37% | Potency [5] > 46 µM | Potency [6] > 46 µM | Potency [7] | Potency [19] | Potency [9] | Potency [12] | outcome [13]
active: Potency [2] 2.51 µM | Potency [8] 3.98 µM

Clc1ccccc1-c1nc(NCCN2CCOCC2)c2ccccc2n1
inactive: activity change, negative = inhibition [1] 16% | activity change, negative = inhibition [3] -7.69% | activity, negative = inhibition [4] -5.23% | Potency [5] > 46 µM | Potency [6] > 46 µM | Potency [7] | Potency [19] | Potency [9] | Potency [11] | Potency [12] | outcome [13]
active: Potency [2] 12.6 µM | Potency [20] 3.16 µM

COc1ccc(CNc2ccnc(-c3ccccc3Cl)n2)c(OC)c1
inactive: activity change, negative = inhibition [1] -21.2% | activity change, negative = inhibition [3] -26% | activity, negative = inhibition [4] -16.2% | Potency [5] > 46 µM | Potency [6] > 46 µM | Potency [7] | Potency [19] | Potency [9] | activation [20] -15.3% | Potency [11] | outcome [13]
active: Potency [2] 5.01 µM | Potency [8] 3.16 µM | Potency [10] 1.26 µM

c1ccc2c(NC3CC3)nc(-c3ccoc3)nc2c1
inactive: activity change, negative = inhibition [1] 14.4% | activity change, negative = inhibition [3] -16.4% | activity, negative = inhibition [4] -5.96% | Potency [5] > 46 µM | Potency [6] > 46 µM | Potency [7] | Potency [9] | Potency [12] | outcome [13]
active: Potency [14] 3.8 µM | Potency [2] 0.316 µM | Potency [8] 3.98 µM

Reference: PubChem BioAssay (NCATS)
